# Where “and” joins values, the source holds several entries; their conditions need not be identical. Equal entries are not always repeated. About 83,000 compounds went through this panel and 20% of them were active in at least one assay; those are over-represented in the sample as a whole.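 For each line, cells grew in 96-well plates with the test compound present at a single concentration for 48 hours.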 Values without a mark were called inactive. Calls of active or inactive are those of the source. The calls were made as follows: active = growth percent below 10; inactive = the rest.
# Test system: MDA-MB-468 breast
# Test: NCI-60 one-dose screen, 48 h (100 = growth as untreated, 0 = no growth, -100 = all killed)
# Conditions: 10 µM unless noted
row,SMILES,growth
1,N#CC(C#N)=Cc1ccc2ccccc2c1,105%
2,C=CC[PH+](c1ccccc1)c1ccccc1.C=CC[PH+](c1ccccc1)c1ccccc1.[Cl][Pt][Cl],-20.5% (active)
3,COc1ccc(/C=C(/C)[N+](=O)[O-])cc1OC,-87.6% (active) and -87% (active)
4,Brc1ccc2c(c1)c(-c1nc(-c3c[nH]c4ncccc34)cs1)cn2CCN1CCCCC1,79.2%
5,O=C1NC(=O)C(=Cc2ccc(OCCCCC3CCCCC3)c(Cl)c2)C(=O)N1,101%
6,CCC(CC)CC1(C)CC2(C)CCOC2OO1 (stereo unspecified),110%

# Reference: PubChem BioAssay (NCI)
